Assay results published in the supplement of paper PMC13380429.

What follows are compounds tested on Vero E6 infected with SARS-CoV-2 (assay: SARS-CoV-2 infection rate relative to infected DMSO; higher = more infection, active = 60 or less). Conditions: 24 h.

Row | Compound | SARS-CoV-2 infection rate
1 | Cc1cc(CCC[C@H](CC(=O)NO)C(=O)N[C@H](C(=O)N[C@H](C)c2ccccc2)C(C)(C)C)ccc1-c1ccccc1 (0.833333 µM) | 102% (inactive)
2 | CCN(CC)c1ccc(/C=N/NC(=O)c2ccc(O)cc2)cc1 (10 µM) | 107% (inactive)
3 | C[N+]1(C)[C@@H]2CC[C@H]1C[C@@H](OC(=O)C(O)c1ccccc1)C2 (some centres not stated) [homatropine-methylbromide] (10 µM) | 104% (inactive)
4 | COC(=O)C(Cc1ccc(OCCn2c(=O)sc3cc(C(=O)c4ccccc4)ccc32)cc1)C(=O)OC (10 µM) | 88.5% (inactive)
5 | C[C@@H]1NC(=O)[C@@H]2CCCN2C(=O)[C@H](CC(N)=O)NC(=O)[C@@H]2CSSC[C@H](N)C(=O)N[C@H]3CSSC[C@H](NC1=O)C(=O)N[C@@H]([C@@H](C)O)C(=O)NCC(=O)N[C@H](C(=O)N[C@@H](Cc1ccc(O)cc1)C(=O)O)CSSC[C@H](NC(=O)[C@H](Cc1ccc(O)cc1)NC(=O)[C@H](CCC(=O)O)NC3=O)C(=O)N2 [linaclotide] (10 µM) | 106% (inactive)
6 | COC(=O)C1=C(C)NC(C)=C(C(=O)OC(C)C)[C@@H]1c1cccc2nonc12 [isradipine] (10 µM) | 104% (inactive)
7 | O=C(O)c1ccc(-n2nc(-c3ccccc3O)nc2-c2ccccc2O)cc1 [deferasirox] (0.833333 µM) | 114% (inactive)
8 | O=C(CCCCCCNC(=O)c1cnc(N(c2ccccc2)c2ccccc2)nc1)NO (0.833333 µM) | 106% (inactive)
9 | CN/C(=N\c1ccc(C2=NNC(=O)CC2C)cc1)NC#N (configuration not stated) [siguazodan] (10 µM) | 109% (inactive)
10 | Oc1ccc2c3c1O[C@H]1c4oc5ccccc5c4C[C@@]4(O)[C@@H](C2)N(CC2CC2)CC[C@]314 [naltriben] (10 µM) | 106% (inactive)
11 | C=CCN(C)CCCCCCOc1ccc(C(=O)c2ccc(Br)cc2)c(F)c1 (10 µM) | 33.5% (active)
12 | CC1=NN(c2ccc(C)c(C)c2)C(=O)/C1=N\Nc1cccc(-c2cccc(C(=O)O)c2)c1O [eltrombopag] (10 µM) | 99% (inactive)
13 | C=C1CC[C@H](O)C/C1=C/C=C1\CCC[C@]2(C)[C@@H]([C@H](C)CCCC(C)(C)O)CC[C@@H]12 [calcifediol] (10 µM) | 115% (inactive)
14 | C=C(c1ccc(C(=O)O)cc1)c1cc2c(cc1C)C(C)(C)CCC2(C)C [bexarotene] (10 µM) | 108% (inactive)
15 | OC[C@H]1O[C@@H](Oc2ccc(O)cc2)[C@H](O)[C@@H](O)[C@@H]1O [arbutin] (10 µM) | 104% (inactive)
16 | O=C(O)CCCO (10 µM) | 104% (inactive)
17 | O=C(O)CCCc1c[nH]c2ccccc12 [3-indolebutyric-acid] (10 µM) | 114% (inactive)
18 | Cc1ccc(Cl)c(Nc2ccccc2C(=O)O)c1Cl [meclofenamic-acid] (10 µM) | 108% (inactive)
19 | Cn1c(=O)n(-c2ccc(C(C)(C)C#N)cc2)c2c3cc(-c4cnc5ccccc5c4)ccc3ncc21 (10 µM) | 98% (inactive)
20 | Cc1cc(N)c2ccccc2[n+]1CCCCCCCCCC[n+]1c(C)cc(N)c2ccccc21 [dequalinium] (10 µM) | 94% (inactive)
21 | O=C1NC(=O)c2cc(Nc3ccccc3)c(Nc3ccccc3)cc21 (10 µM) | 72% (inactive)
22 | C=C1/C(=C\C=C2/CCC[C@]3(C)[C@@H]([C@H](C)/C=C/[C@@H](O)C4CC4)CC[C@@H]23)C[C@@H](O)C[C@@H]1O [calcipotriol] (10 µM) | 103% (inactive)
